Experimental data reported in PubChem BioAssay (NCI).
This is part of a sample that, as a whole, favours compounds with a hit. Of some 79,000 tested, about 15% had one in any assay. Calls of active or inactive are those of the source. Rule as the data show it: active = growth inhibition above about 70%; inactive = the rest.

Columns and labels:
[1] = NCI Yeast Anticancer Drug Screen. Data for the rad52 strain (AID 147);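 also: 0% = growth of vehicle-treated control cultures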; details: S. cerevisiae rad52 mutant growth inhibition, hits give high values
Method in brief: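 Here a repair-compromised yeast strain receives each compound; its growth is then quantified and normalised to vehicle-only controls.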

[2] = NCI Yeast Anticancer Drug Screen. Data for the wt1 strain (AID 149);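 also: 0% = growth of vehicle-treated wt1 cultures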; details: S. cerevisiae wt1 strain (SPY 50644) growth inhibition, hits give high values
Method in brief: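 Growth inhibition read against vehicle controls after compound exposure of the wt1 yeast strain.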

[3] = NCI Yeast Anticancer Drug Screen. Data for the rad50EPP+ strain (AID 151);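 also: 0% = growth of vehicle-treated control cultures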; details: S. cerevisiae rad50 mutant strain, hits give high values
Method in brief: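 Read-out is yeast growth inhibition relative to vehicle; cells used were the rad50EPP+ strain.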

[4] = NCI Yeast Anticancer Drug Screen. Data for the mgt1 strain (AID 153); details: S. cerevisiae mgt1 mutant growth inhibition, hits give high values
Method in brief: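 Measured: inhibition of mgt1 yeast growth by compound, normalized to vehicle-treated cultures.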

[5] = NCI Yeast Anticancer Drug Screen. Data for the rad50 strain (AID 155);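 also: 0% = growth of vehicle-only cultures of the same strain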; details: S. cerevisiae rad50 strain growth inhibition, hits give high values
Method in brief: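 Readout: growth inhibition relative to vehicle-treated cultures. Compound exposure was carried out in a genetically defined yeast strain deficient in DNA damage repair.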

[6] = NCI Yeast Anticancer Drug Screen. Data for the mec2-1 strain (AID 157); details: S. cerevisiae mec2-1 strain, hits give high values
Method in brief: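 Using mec2-1 yeast: add compound, measure growth, express inhibition versus vehicle-treated cultures.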

[7] = NCI Yeast Anticancer Drug Screen. Data for the rad14 strain (AID 159);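 also: 0% = growth of vehicle-treated control cultures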; details: S. cerevisiae rad14 strain growth inhibition, hits give high values
Method in brief: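 Growth inhibition vs vehicle controls; genetically altered yeast strain (DNA damage repair defect) treated with test compounds.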

[8] = NCI Yeast Anticancer Drug Screen. Data for the sgs1 mgt1 strain (AID 161);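 also: 0% = growth of cultures given vehicle only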; details: S. cerevisiae sgs1 mgt1 strain, hits give high values
Method in brief: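 Yeast cells carrying a defined DNA-repair defect were exposed to test compounds. Growth inhibition was measured relative to vehicle-treated controls.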

[9] = NCI Yeast Anticancer Drug Screen. Data for the CLN2oe strain (AID 163);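 also: 0% = growth of vehicle-only control cultures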; details: S. cerevisiae CLN2oe strain, hits give high values
Method in brief: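 Whole-cell yeast growth assay. A strain engineered for altered cell-cycle control received compound, and inhibition relative to vehicle-treated cultures was recorded.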

[10] = NCI Yeast Anticancer Drug Screen. Data for the cln2 rad14 strain (AID 165);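 also: 0% = growth equal to vehicle treated cultures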; details: S. cerevisiae cln2 rad14 strain, hits give high values
Method in brief: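 Yeast strain cln2 rad14, bearing defects in cell cycle control and DNA repair, serves as the test system; values reflect growth inhibition compared with vehicle.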

[11] = NCI Yeast Anticancer Drug Screen. Data for the bub3 strain (AID 167); details: S. cerevisiae bub3 mutant strain, hits give high values
Method in brief: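 Readout: yeast growth inhibition, expressed relative to vehicle-only wells. The test organism is a mutant strain from a panel with lesions in DNA repair or checkpoint genes.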

[12] = NCI Yeast Anticancer Drug Screen. Data for the wt2 strain (AID 169);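 also: 0% = growth of vehicle-treated yeast cultures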; details: S. cerevisiae wt2 strain growth inhibition, hits give high values
Method in brief: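 Treated yeast vs. vehicle-treated yeast: growth inhibition determined.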

[13] = NCI Yeast Anticancer Drug Screen. Data for the mlh1 strain (AID 171);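 also: 0% = growth of vehicle-treated control cultures of the same strain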; details: S. cerevisiae mlh1 strain growth inhibition, hits give high values
Method in brief: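 A yeast strain with a defined genetic lesion serves as the test organism. Cultures receive compound or vehicle, and growth is measured.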

[14] = NCI Yeast Anticancer Drug Screen. Data for the sgs1 strain (AID 173);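 also: 0% = growth of vehicle-only control cultures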; details: S. cerevisiae sgs1 mutant, hits give high values
Method in brief: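 A genetically defined yeast mutant is incubated with the test compound, and its growth is compared to that of the same strain given vehicle.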

[15] = NCI Yeast Anticancer Drug Screen. Data for the mlh1 rad18 strain (AID 175); details: S. cerevisiae mlh1 rad18 strain growth inhibition, hits give high values
Method in brief: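 Steps: expose repair-defective yeast to compound; measure growth; express inhibition against vehicle-treated controls.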

[16] = NCI Yeast Anticancer Drug Screen. Data for the rad18 strain (AID 177); details: S. cerevisiae rad18 mutant growth inhibition, hits give high values
Method in brief: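 Measured value is growth inhibition of a yeast strain bearing a DNA repair alteration, referenced to vehicle-treated cells.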

[17] = at 5.0 µM (retest, dose inferred, filed as 0.5)
[18] = at 50.0 µM (retest, dose inferred, filed as 5.0)

Measured: growth inhibition

COc1ccc2nc3cccc([N+](=O)[O-])c3c(NCCCCCC(=O)O)c2c1
inactive: [2]; at 1.2 µM 2% | [2]; at 3.7 µM 29% | [3]; at 1.2 µM 38% | [4]; at 1.2 µM 0% | [4]; at 3.7 µM 26% | [6]; at 1.2 µM 63% | [9]; at 1.2 µM 2% | [9]; at 3.7 µM 50% | [11]; at 1.2 µM -11% | [11]; at 3.7 µM 34% | [11]; [17] 2% | [12]; at 1.2 µM 6% | [12]; at 3.7 µM 42% | [13]; at 1.2 µM 23% | [13]; at 3.7 µM 63%
active: [1]; at 1.2 µM 87% | [1]; at 3.7 µM 96% | [1]; at 11.0 µM 97% | [1]; at 33.0 µM 98% | [1]; at 100.0 µM 98% | [2]; at 11.0 µM 93% | [2]; at 33.0 µM 98% | [2]; at 100.0 µM 98% | [3]; at 3.7 µM 81% | [3]; at 11.0 µM 95% | [3]; at 33.0 µM 97% | [3]; at 100.0 µM 98% | [4]; at 11.0 µM 91% | [4]; at 33.0 µM 97% | [4]; at 100.0 µM 99% | [5]; at 1.2 µM 84% | [5]; at 3.7 µM 94% | [5]; [17] 97% | [5]; at 11.0 µM 96% | [5]; at 33.0 µM 97% | [5]; [18] 98% | [5]; at 50.0 µM 87% | [5]; at 100.0 µM 97% | [6]; at 3.7 µM 96% | [6]; [17] 96% | [6]; at 11.0 µM 97% | [6]; at 33.0 µM 98% | [6]; [18] 99% | [6]; at 50.0 µM 91% | [6]; at 100.0 µM 99% | [7]; at 1.2 µM 96% | [7]; at 3.7 µM 99% | [7]; at 11.0 µM 99% | [7]; at 33.0 µM 99% | [7]; at 100.0 µM 99% | [8]; [17] 95% | [8]; [18] 99% | [8]; at 50.0 µM 82.7% | [9]; at 11.0 µM 91% | [9]; at 33.0 µM 97% | [9]; at 100.0 µM 98% | [10]; [17] 99% | [10]; [18] 99% | [10]; at 50.0 µM 88.8% | [11]; at 11.0 µM 96% | [11]; at 33.0 µM 97% | [11]; [18] 99% | [11]; at 50.0 µM 87.2% | [11]; at 100.0 µM 99% | [12]; at 11.0 µM 94% | [12]; at 33.0 µM 97% | [12]; at 100.0 µM 99% | [13]; at 11.0 µM 94% | [13]; at 33.0 µM 97% | [13]; at 100.0 µM 98% | [14]; at 1.2 µM 90% | [14]; at 3.7 µM 93% | [14]; at 11.0 µM 98% | [14]; at 33.0 µM 98% | [14]; at 100.0 µM 98% | [15]; [17] 97% | [15]; [18] 98% | [15]; at 50.0 µM 82.6% | [16]; at 1.2 µM 96% | [16]; at 3.7 µM 96% | [16]; at 11.0 µM 96% | [16]; at 33.0 µM 97% | [16]; at 100.0 µM 98%
